Measurements published in PubChem BioAssay AID1159580 (chemical genetic matrix, 2015).
Screen size: about 5,500 compounds; about 2,000 (36%) were called active. Roughly 18% stayed inconclusive and do not appear here. Rule as the data show it: active = normalized growth mostly below about 0.91 (no sharp cut-off); inconclusive = no clear call, values can overlap the other calls; inactive = mostly above about 0.92. This is one part of the list.

Test: chemical genetic growth profiling, strain panel (AID 1159580);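 also: tested at 20 µM; growth read once vehicle control cultures reached saturation at 30 °C; 1 = growth at the plate median or of vehicle wells; lower values mean less growth of the strain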
Conditions: S. cerevisiae deletion strains, growth OD

Measured: normalized growth

CN1c2ccccc2C(C)(C)C12C=Cc1cc(O)ccc1O2 (stereo unspecified)
inactive: locus YAR019C, strain CDC15, hits give low values 0.981 | locus YBL105C, strain PKC1, hits give low values 0.981 | locus YBR135W, strain CKS1, hits give low values 0.977 | locus YBR136W, strain MEC1, hits give low values 0.981 | locus YBR160W, strain CDC28, hits give low values 0.984 | locus YDL017W, strain CDC7, hits give low values 0.974 | locus YDL028C, strain MPS1, hits give low values 0.979 | locus YDL101C, strain DUN1, hits give low values 0.975 | locus YDL108W, strain KIN28, hits give low values 0.974 | locus YDL132W, strain cdc53, hits give low values 0.977 | locus YDL214C, strain PRR2, hits give low values 0.986 | locus YDR052C, strain DBF4, hits give low values 0.982 | locus YDR054C, strain cdc34, hits give low values 0.97 | locus YDR226W, strain ADK1, hits give low values 0.972 | locus YDR477W, strain SNF1, hits give low values 0.971 | locus YER123W, strain YCK3, hits give low values 0.987 | locus YER133W, strain GLC7, hits give low values 0.974 | locus YFL009W, strain cdc4, hits give low values 0.968 | locus YFL029C, strain CAK1, hits give low values 0.978 | locus YFR003C, strain YPI1, hits give low values 0.976 | locus YFR019W, strain FAB1, hits give low values 0.993 | locus YFR028C, strain CDC14, hits give low values 0.976 | locus YGR040W, strain KSS1, hits give low values 0.972 | locus YGR052W, strain FMP48, hits give low values 1.01 | locus YGR092W, strain DBF2, hits give low values 0.996 | locus YHR030C, strain SLT2, hits give low values 0.897 | locus YHR079C, strain IRE1, hits give low values 1.01 | locus YHR082C, strain KSP1, hits give low values 1.06 | locus YHR205W, strain SCH9, hits give low values 0.985 | locus YIL147C, strain SLN1, hits give low values 0.978 | locus YJL095W, strain BCK1, hits give low values 1.01 | locus YJL128C, strain PBS2, hits give low values 0.942 | locus YJL157C, strain FAR1, hits give low values 0.978 | locus YJR016C, strain ILV3, hits give low values 0.968 | locus YJR066W, strain TOR1 (second series), hits give low values 0.965 | locus YJR066W, strain TOR1, hits give low values 1.08 | locus YKL048C, strain ELM1, hits give low values 0.975 | locus YKL067W, strain YNK1, hits give low values 0.975 | locus YKL101W, strain HSL1, hits give low values 0.962 | locus YKL193C, strain SDS22, hits give low values 0.973 | locus YKL203C, strain TOR2, hits give low values 1.05 | locus YLR113W, strain HOG1, hits give low values 0.891 | locus YLR133W, strain CKI1, hits give low values 0.984 | locus YLR403W, strain SFP1, hits give low values 1.01 | locus YML070W, strain DAK1, hits give low values 0.978 | locus YMR001C, strain CDC5, hits give low values 0.971 | locus YMR205C, strain PFK2 (second series), hits give low values 0.991 | locus YMR277W, strain FCP1, hits give low values 0.973 | locus YNL006W, strain LST8, hits give low values 0.978 | locus YNL020C, strain ARK1, hits give low values 0.982 | locus YNL161W, strain CBK1, hits give low values 0.973 | locus YNL183C, strain NPR1, hits give low values 1.08 | locus YNL207W, strain RIO2, hits give low values 0.974 | locus YNL222W, strain SSU72, hits give low values 0.986 | locus YNL307C, strain MCK1 (second series), hits give low values 0.978 | locus YOL078W, strain AVO1, hits give low values 0.975 | locus YOL136C, strain PFK27, hits give low values 0.991 | locus YOR061W, strain CKA2, hits give low values 0.993 | locus YOR119C, strain RIO1, hits give low values 1.05 | locus YOR231W, strain MKK1, hits give low values 1.02 | locus YOR329C, strain SCD5, hits give low values 0.985 | locus YPL031C, strain PHO85, hits give low values 0.962 | locus YPL153C, strain RAD53, hits give low values 0.958 | locus YPL204W, strain HRR25, hits give low values 0.943 | locus YPL209C, strain IPL1, hits give low values 0.974 | locus YPL256C, strain CLN2, hits give low values 0.899 | locus YPR025C, strain CCL1, hits give low values 0.993 | locus YPR106W, strain ISR1, hits give low values 0.984 | locus YPR111W, strain DBF20, hits give low values 0.977 | strain NNK1, hits give low values 0.989 | strain TSCII, hits give low values 0.978
